Test results: the supplement of paper PMC3545927
Some of the results follow. The true hit rate is not given.

Target: furin, P09958
Assay: furin cleavage Z-score vs untreated control; higher = more cleavage, active = 3.5 or more, inactive = 1 or less, 8 variable residues between constant flanks
In short: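 The cleavage Z-score is the log read count relative to furin-free reactions, lowess-adjusted and scaled by median absolute deviation. Counts came from sequencing DNA released from bead-bound 8-mer peptide–cDNA fusions after digestion with purified furin for 7.5, 15 or 30 min.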
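Also: purified furin at 1:10 enzyme:substrate in 50 mM HEPES pH 7.5.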

furin, P09958, sequence (P09958 whole entry): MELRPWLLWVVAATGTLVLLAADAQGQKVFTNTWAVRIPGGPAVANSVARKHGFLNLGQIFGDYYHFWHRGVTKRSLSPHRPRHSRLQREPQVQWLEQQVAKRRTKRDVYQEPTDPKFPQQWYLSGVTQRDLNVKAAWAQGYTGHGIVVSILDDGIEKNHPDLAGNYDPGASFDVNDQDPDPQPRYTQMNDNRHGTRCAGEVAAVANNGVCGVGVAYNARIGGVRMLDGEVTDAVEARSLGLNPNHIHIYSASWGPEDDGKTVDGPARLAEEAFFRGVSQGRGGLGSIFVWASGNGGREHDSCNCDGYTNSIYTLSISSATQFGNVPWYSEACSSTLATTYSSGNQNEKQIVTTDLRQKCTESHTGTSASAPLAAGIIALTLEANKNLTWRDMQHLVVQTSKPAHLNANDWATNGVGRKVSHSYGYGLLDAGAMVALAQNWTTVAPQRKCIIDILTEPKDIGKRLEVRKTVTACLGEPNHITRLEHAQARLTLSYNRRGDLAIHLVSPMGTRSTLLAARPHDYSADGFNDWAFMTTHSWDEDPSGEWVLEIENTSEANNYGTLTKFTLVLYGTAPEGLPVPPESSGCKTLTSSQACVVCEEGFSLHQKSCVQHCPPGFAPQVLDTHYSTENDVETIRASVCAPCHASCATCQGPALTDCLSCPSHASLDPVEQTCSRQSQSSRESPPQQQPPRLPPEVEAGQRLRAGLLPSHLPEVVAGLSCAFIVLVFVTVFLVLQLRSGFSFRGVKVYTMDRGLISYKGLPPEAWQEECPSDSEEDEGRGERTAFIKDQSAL

CAIYGACYSIAGNASASA [HC1594]
furin cleavage Z-score (7.5 min): 0.0718 (inactive)
furin cleavage Z-score (15 min): 0.563 (inactive)
furin cleavage Z-score (30 min): -0.201 (inactive)

CARGLLGCIIAGNASASA [HC679]
furin cleavage Z-score (7.5 min): -0.71 (inactive)
furin cleavage Z-score (15 min): -0.595 (inactive)
furin cleavage Z-score (30 min): -1.08 (inactive)

CARLARASRDAGNASASA [FS-1606]
furin cleavage Z-score (7.5 min): 6.41 (active)
furin cleavage Z-score (15 min): 5.81 (active)
furin cleavage Z-score (30 min): 5.23 (active)

CAVHSRASRDAGNASASA [FS-205]
furin cleavage Z-score (7.5 min): 6.86 (active)
furin cleavage Z-score (15 min): 6.96 (active)
furin cleavage Z-score (30 min): 4.81 (active)

CAEVPCHNPSAGNASASA [HC2381]
furin cleavage Z-score (7.5 min): -0.125 (inactive)
furin cleavage Z-score (15 min): 0.398 (inactive)
furin cleavage Z-score (30 min): -1.22 (inactive)

CASGYRGRRSAGNASASA [FS-1279]
furin cleavage Z-score (7.5 min): 10.4 (active)
furin cleavage Z-score (15 min): 9.6 (active)
furin cleavage Z-score (30 min): 8.02 (active)

CAYLNRGRRSAGNASASA [FS-1504]
furin cleavage Z-score (7.5 min): 8.94 (active)
furin cleavage Z-score (15 min): 11.8 (active)
furin cleavage Z-score (30 min): 8.66 (active)

CASLARGRRSAGNASASA [FS-295]
furin cleavage Z-score (7.5 min): 9.48 (active)
furin cleavage Z-score (15 min): 9.53 (active)
furin cleavage Z-score (30 min): 7.6 (active)

CALPEAGRRSAGNASASA [FS-1462]
furin cleavage Z-score (7.5 min): -0.222 (inactive)
furin cleavage Z-score (15 min): -0.673 (inactive)
furin cleavage Z-score (30 min): -1.48 (inactive)

CAIPRRHTRSAGNASASA [FS-1015]
furin cleavage Z-score (7.5 min): 4.95 (active)
furin cleavage Z-score (15 min): 4.88 (active)
furin cleavage Z-score (30 min): 4.46 (active)

CAYYHRHTRSAGNASASA [FS-577]
furin cleavage Z-score (7.5 min): 0.662 (inactive)
furin cleavage Z-score (15 min): 0.71 (inactive)
furin cleavage Z-score (30 min): 1.07

CASPERHTRSAGNASASA [FS-1414]
furin cleavage Z-score (7.5 min): 9.58 (active)
furin cleavage Z-score (15 min): 9.61 (active)
furin cleavage Z-score (30 min): 8.51 (active)

CASPARLARRAGNASASA [FS-869]
furin cleavage Z-score (7.5 min): 0.549 (inactive)
furin cleavage Z-score (15 min): 3.9 (active)
furin cleavage Z-score (30 min): 4.41 (active)

CALVSRVTRSAGNASASA [FS-363]
furin cleavage Z-score (7.5 min): 13 (active)
furin cleavage Z-score (15 min): 12.8 (active)
furin cleavage Z-score (30 min): 10.3 (active)

CACYIKARAAAGNASASA [HC1518]
furin cleavage Z-score (7.5 min): -1.15 (inactive)
furin cleavage Z-score (15 min): -2.21 (inactive)
furin cleavage Z-score (30 min): -1.87 (inactive)

CALETTMRSPAGNASASA [HC761]
furin cleavage Z-score (7.5 min): -0.168 (inactive)
furin cleavage Z-score (15 min): -1 (inactive)
furin cleavage Z-score (30 min): -1.96 (inactive)

CACDECHSTDAGNASASA [HC818]
furin cleavage Z-score (7.5 min): 0.0668 (inactive)
furin cleavage Z-score (15 min): -0.316 (inactive)
furin cleavage Z-score (30 min): -1.36 (inactive)

CAVVCCSMSSAGNASASA [HC2097]
furin cleavage Z-score (7.5 min): -1.16 (inactive)
furin cleavage Z-score (15 min): -0.774 (inactive)
furin cleavage Z-score (30 min): -1.81 (inactive)

CASLDPTFTIAGNASASA [HC893]
furin cleavage Z-score (7.5 min): -1.06 (inactive)
furin cleavage Z-score (15 min): -1.75 (inactive)
furin cleavage Z-score (30 min): -1.02 (inactive)

CASPLRQNRSAGNASASA [FS-299]
furin cleavage Z-score (7.5 min): 0.752 (inactive)
furin cleavage Z-score (15 min): 0.557 (inactive)
furin cleavage Z-score (30 min): 0.444 (inactive)

CAMDARTDRSAGNASASA [FS-1375]
furin cleavage Z-score (7.5 min): 1.8
furin cleavage Z-score (15 min): -1.12 (inactive)
furin cleavage Z-score (30 min): 0.78 (inactive)

CASPARETRSAGNASASA [FS-627]
furin cleavage Z-score (7.5 min): 5.25 (active)
furin cleavage Z-score (15 min): 8.43 (active)
furin cleavage Z-score (30 min): 6.33 (active)

CAQLRRTTRSAGNASASA [FS-285]
furin cleavage Z-score (7.5 min): 7.33 (active)
furin cleavage Z-score (15 min): 6.26 (active)
furin cleavage Z-score (30 min): 6.25 (active)

CAEYVTSTWVAGNASASA [HC2169]
furin cleavage Z-score (7.5 min): 0.357 (inactive)
furin cleavage Z-score (15 min): 0.186 (inactive)
furin cleavage Z-score (30 min): -1.53 (inactive)

CAAGAAIGSVAGNASASA [HC1078]
furin cleavage Z-score (7.5 min): -1.21 (inactive)
furin cleavage Z-score (15 min): 0.457 (inactive)
furin cleavage Z-score (30 min): -0.822 (inactive)

CAEVVTSHWVAGNASASA [HC2215]
furin cleavage Z-score (7.5 min): -1.58 (inactive)
furin cleavage Z-score (15 min): -0.204 (inactive)
furin cleavage Z-score (30 min): 0.171 (inactive)

CADPTTPLARAGNASASA [HC1564]
furin cleavage Z-score (7.5 min): -0.242 (inactive)
furin cleavage Z-score (15 min): -3 (inactive)
furin cleavage Z-score (30 min): -1.34 (inactive)

CAVRARLLARAGNASASA [HC1624]
furin cleavage Z-score (7.5 min): -2.8 (inactive)
furin cleavage Z-score (15 min): -0.431 (inactive)
furin cleavage Z-score (30 min): -0.318 (inactive)

CAAAGRRLARAGNASASA [HC1253]
furin cleavage Z-score (7.5 min): 4.08 (active)
furin cleavage Z-score (15 min): 4.81 (active)
furin cleavage Z-score (30 min): 4.86 (active)

CAVDCCSMSYAGNASASA [HC2011]
furin cleavage Z-score (7.5 min): 0.752 (inactive)
furin cleavage Z-score (15 min): -0.617 (inactive)
furin cleavage Z-score (30 min): 0.379 (inactive)

CAARIRVKRYAGNASASA [FS-8]
furin cleavage Z-score (7.5 min): 8.19 (active)
furin cleavage Z-score (15 min): 7 (active)
furin cleavage Z-score (30 min): 8.58 (active)

CALAERRVRIAGNASASA [FS-265]
furin cleavage Z-score (7.5 min): 0.222 (inactive)
furin cleavage Z-score (15 min): 0.166 (inactive)
furin cleavage Z-score (30 min): -2.18 (inactive)

CARCRRNKRIAGNASASA [FS-1649]
furin cleavage Z-score (7.5 min): 4.5 (active)
furin cleavage Z-score (15 min): 6.14 (active)
furin cleavage Z-score (30 min): 4.22 (active)

CALILRSKRYAGNASASA [FS-1024]
furin cleavage Z-score (7.5 min): 9.69 (active)
furin cleavage Z-score (15 min): 10.5 (active)
furin cleavage Z-score (30 min): 10.3 (active)

CAMHIRRKRIAGNASASA [FS-1235]
furin cleavage Z-score (7.5 min): 8.17 (active)
furin cleavage Z-score (15 min): 9.27 (active)
furin cleavage Z-score (30 min): 7.92 (active)

CAFKNRSCRIAGNASASA [FS-768]
furin cleavage Z-score (7.5 min): -0.201 (inactive)
furin cleavage Z-score (15 min): 0.864 (inactive)
furin cleavage Z-score (30 min): 0.865 (inactive)

CADFDSVIDCAGNASASA [HC884]
furin cleavage Z-score (7.5 min): -0.725 (inactive)
furin cleavage Z-score (15 min): -1.64 (inactive)
furin cleavage Z-score (30 min): -0.179 (inactive)

CAEVYCHRPSAGNASASA [HC2349]
furin cleavage Z-score (7.5 min): -0.918 (inactive)
furin cleavage Z-score (15 min): 0.00682 (inactive)
furin cleavage Z-score (30 min): -0.904 (inactive)

CAAEECSQHLAGNASASA [HC1663]
furin cleavage Z-score (7.5 min): 0.467 (inactive)
furin cleavage Z-score (15 min): 0.000249 (inactive)
furin cleavage Z-score (30 min): 1.4

CASRGENCGYAGNASASA [HC1505]
furin cleavage Z-score (7.5 min): 1.28
furin cleavage Z-score (15 min): -1.03 (inactive)
furin cleavage Z-score (30 min): -0.54 (inactive)

CAFHIRRKRYAGNASASA [FS-651]
furin cleavage Z-score (7.5 min): 11.7 (active)
furin cleavage Z-score (15 min): 12.5 (active)
furin cleavage Z-score (30 min): 10.9 (active)

CALTHPVTKYAGNASASA [HC979]
furin cleavage Z-score (7.5 min): -1.06 (inactive)
furin cleavage Z-score (15 min): 1.08
furin cleavage Z-score (30 min): 1.75

CAFHIRRKRYAGNASASA [FU9]
furin cleavage Z-score (7.5 min): 11 (active)
furin cleavage Z-score (15 min): 12.5 (active)
furin cleavage Z-score (30 min): 11.3 (active)

CANHVSPTHYAGNASASA [HC1124]
furin cleavage Z-score (7.5 min): -0.962 (inactive)
furin cleavage Z-score (15 min): 0.0646 (inactive)
furin cleavage Z-score (30 min): -0.575 (inactive)

CAAICRRKRYAGNASASA [FS-396]
furin cleavage Z-score (7.5 min): 11.5 (active)
furin cleavage Z-score (15 min): 13.2 (active)
furin cleavage Z-score (30 min): 11.3 (active)

CAAICGKYLFAGNASASA [HC1630]
furin cleavage Z-score (7.5 min): 1.25
furin cleavage Z-score (15 min): -1.22 (inactive)
furin cleavage Z-score (30 min): -0.719 (inactive)

CAANVRRKRYAGNASASA [FS-643]
furin cleavage Z-score (7.5 min): 12.5 (active)
furin cleavage Z-score (15 min): 13.8 (active)
furin cleavage Z-score (30 min): 11.3 (active)

CASRHRVTRYAGNASASA [FS-1489]
furin cleavage Z-score (7.5 min): 9.37 (active)
furin cleavage Z-score (15 min): 11.3 (active)
furin cleavage Z-score (30 min): 10.7 (active)

CANFISGIQYAGNASASA [HC1044]
furin cleavage Z-score (7.5 min): -0.934 (inactive)
furin cleavage Z-score (15 min): -0.739 (inactive)
furin cleavage Z-score (30 min): -0.721 (inactive)
